Laboratory results as given in PubChem BioAssay (NCI).
The panel holds about 83,000 compounds, 20% with a hit somewhere; the sample as a whole holds those more often.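 Activity criterion: percent growth below 10, measured after cells in 96-well plates were exposed to a single compound concentration for 48 hours.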 A number with no mark means an inactive call. The source made the active and inactive calls.

test system: EKVX NSCLC; test: NCI-60 one-dose screen, 48 h (100 = growth as untreated, 0 = no growth, -100 = all killed); settings: 10 µM unless noted

SMILES	growth
COC(=O)c1cc2cc(-c3ccc(OC)cc3)cnc2[nH]1	47%
Cc1ccc(S(=O)(=O)n2cc(C(=O)C(=O)N3CCOCC3)c3ccccc32)cc1	88%
COc1ccc(-c2nc(/C=N/Nc3cc(C)nc4ccc(Cl)cc34)c(C)o2)cc1	-19.4% (active)
O=C1c2ccccc2-c2ccccc2C1(Cl)Cl	-93.2% (active)
COc1ccc(-c2cn(-c3cccc(C(=O)/C=C/c4cc(OC)c(OC)c(OC)c4)c3)c(=O)[nH]2)cc1OC	98%
CCCCCCCCCCCCNC(=O)[C@H]1CSC(c2ccsc2)N1 (some centres undefined)	-84% (active)
COc1cc(C2NN=C3c4ccccc4CCC32)cc(OC)c1OC (centres undefined)	72.6%
O=C(N/N=C/C=C\c1ccccc1)C(=O)N/N=C/C=C/c1ccccc1	111%
CN1CCN(Cc2ccc(NC(=O)c3cncc(C#Cc4cnc(N)c5ccncc45)c3)cc2C(F)(F)F)CC1	13.9%
N=C(N)c1ccc(-c2ccc(-c3ccc4ccccc4c3)s2)cc1	105%
COc1cc(/C=C/C(=O)c2cccc(-n3cc(-c4cc(OC)c(OC)c(OC)c4)[nH]c3=O)c2)cc(OC)c1OC	51.6%
N=C(N)c1ccc(-c2ccc(-c3ccc(-c4cccs4)s3)s2)cc1	90.1%
COc1ccc(-c2ccc(-c3ccc(C(=N)N)s3)s2)cc1Cl	70.1%
O=c1[nH]c2ccc(Br)cc2c2c1C(c1ccc(Cl)cc1)c1c(ncn3nc(-c4ccco4)nc13)O2 (centres undefined)	48.8%
N=C(N)c1ccc(-c2cc(Cl)cc(Cl)c2)cn1	80.4%
Cc1nc2ncccc2nc1Nc1ccc(S(=O)(=O)Nc2cncs2)cc1	88.2%
Cc1cc(N/N=C/c2nc(-c3ccccc3)oc2C)c2cc(Cl)ccc2n1	-59.4% (active)
Cc1nc2ncccc2nc1Nc1ccc(S(=O)(=O)Nc2ccccn2)cc1	98%
NC(=S)N/N=C1\CCCC(C(F)(F)F)C1 (centres undefined)	84.7%
Oc1ccc2cc(Br)ccc2c1-c1c(O)ccc2cc(Br)ccc12	57.6%
CCC(=O)Oc1ccc(/C(=C(/C)Cc2cccc(OC)c2)c2ccc(OCCN(C)C)cc2)cc1	94.4%
COC1=C(OC)C(=O)C(CCCCCCCCCC[P+](c2ccccc2)(c2ccccc2)c2ccccc2)=C(C)C1=O	-6.16% (active)
O=C(CN1CCN(c2cc3c(cc2F)c(=O)c(C(=O)N/N=C/c2ccccc2O)cn3C2CC2)CC1)N/N=C\c1ccccc1O	23%
COc1ccc(-c2ccc(-c3ccc(C(=N)N)cn3)s2)cc1OC	89.1%
